# In PubChem BioAssay (NCATS):
# Records with an inconclusive call do not appear. Entries that show only a call come without a potency. A number with no mark means an inactive call. Activity calls are given as the source filed them. Calls come from the whole dose curve; as a rule, active = well fitted inhibition curve with a large enough effect; inconclusive = small, poorly fitted or top-dose-only effect; inactive = flat fitted curve, though single readings scatter.
# What was measured:
# [1] = target: Glutathione peroxidase 1 (Homo sapiens) (UniProt P07203); test: Primary qHTS Assay for Inhibitors of Recombinant Selenoprotein Glutathione Peroxidase 1 (GPX1) (AID 1845191)
# Chain of Glutathione peroxidase 1 (Homo sapiens) (P07203 whole entry, looked up): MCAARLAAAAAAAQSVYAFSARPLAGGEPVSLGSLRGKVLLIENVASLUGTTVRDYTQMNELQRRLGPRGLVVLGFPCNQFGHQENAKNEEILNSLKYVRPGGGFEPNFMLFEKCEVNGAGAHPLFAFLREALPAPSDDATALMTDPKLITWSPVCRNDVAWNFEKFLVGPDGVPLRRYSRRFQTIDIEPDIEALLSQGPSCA
# Summary of the method: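 GPX1 10 nM, GR 100 nM, GSH 1 mM, NADPH 0.5 mM, CHP 0.5 mM (final). 30-min cpd preincubation, RT. Ex340/Em450 read t=0, t=15 min.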
# [2] = target: Phospholipid hydroperoxide glutathione peroxidase GPX4 (Homo sapiens) (UniProt P36969); test: Primary qHTS Assay for Inhibitors of Recombinant Selenoprotein Glutathione Peroxidase 4 (GPX4) (AID 1845192); for activity change, negative = inhibition: series mostly up to about 50 µM
# Chain of Phospholipid hydroperoxide glutathione peroxidase GPX4 (Homo sapiens) (P36969 whole entry, looked up): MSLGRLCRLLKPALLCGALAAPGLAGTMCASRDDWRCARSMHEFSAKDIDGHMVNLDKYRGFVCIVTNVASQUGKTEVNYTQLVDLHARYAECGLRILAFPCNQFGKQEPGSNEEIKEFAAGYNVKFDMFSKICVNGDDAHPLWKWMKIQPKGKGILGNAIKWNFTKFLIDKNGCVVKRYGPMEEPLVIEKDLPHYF
# Summary of the method: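 qHTS, GR-coupled: GPX4 200 nM + cpd 30 min RT → GSH 1 mM, NADPH 0.5 mM, GR 100 nM → CHP 0.5 mM start; fluor 340/450 at t0 and t15 min; no-enzyme wells as control.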
# Note: nearly all actives have a fitted effect of over 65% in size.
# Potency is the fitted concentration of half-maximal effect.
compound,measurement,setting,value
COC(=O)CCC[N+](C)(C)C,Potency,[1],inactive
same,Potency,[2],inactive
O=[N+]([O-])c1c(Cl)cccc1-c1c[nH]cc1Cl,Potency,[1],inactive
same,Potency,[2],inactive
C(=C\c1ccncc1)/c1ccccc1,Potency,[1],inactive
same,Potency,[2],inactive
C=CCOc1ccc(CC(=O)O)cc1Cl,Potency,[1],inactive
same,Potency,[2],inactive
Nc1nc2c(c(=O)[nH]1)N(C=O)C(CNc1ccc(C(=O)N[C@@H](CCC(=O)O)C(=O)O)cc1)CN2 (some centres undefined),"activity, negative = inhibition",[1],-12.1% [at 0.4 µM]
same,"activity change, negative = inhibition",[2],-4.6% [at 0.409 µM]
C=CC[N+]1([C@H]2C[C@H]3[C@@H]4CC[C@H]5C[C@H](O)[C@@H](N6CCOCC6)C[C@]5(C)[C@H]4CC[C@]3(C)[C@H]2OC(C)=O)CCCC1,Potency,[1],inactive
same,Potency,[2],inactive
NC[C@H]1O[C@H](O[C@H]2[C@H](O)[C@@H](O[C@H]3O[C@H](CO)[C@@H](O)[C@H](N)[C@H]3O)[C@H](N)C[C@@H]2N)[C@H](O)[C@@H](O)[C@@H]1O,outcome,[1],inactive [at 4.49 µM]
same,outcome,[2],inactive [at 4.52 µM]
CC(C)(C)NCC(O)CSc1nc(-c2ccc(C(N)=O)s2)cs1 (centres undefined),Potency,[1],22.7 µM (active)
same,Potency,[2],12.6 µM (active)
CN1C(=O)C[C@@H](C(=O)N[C@@H](Cc2cnc[nH]2)C(=O)N2CCC[C@H]2C(N)=O)NC1=O,Potency,[1],inactive
same,Potency,[2],inactive
OCCN1CCN(CC/C=C2/c3ccccc3Sc3ccc(Cl)cc32)CC1,Potency,[1],inactive
same,Potency,[2],inactive
CCCCCCCCCCCCCCCC(=O)OC[C@@H](O)[C@H]1OC[C@H](O)[C@H]1O,Potency,[1],inactive
same,Potency,[2],inactive
C=C[C@]1(C)C[C@@H](OC(=O)CSCCN(CC)CC)[C@]2(C)[C@H](C)CC[C@]3(CCC(=O)[C@H]32)[C@@H](C)[C@@H]1O,Potency,[1],inactive
same,Potency,[2],inactive
FC(F)OC(Cl)C(F)(F)F (centres undefined),Potency,[1],inactive
same,Potency,[2],inactive
O=C(OCc1ccccc1)c1ccc(O)cc1,Potency,[1],inactive
same,Potency,[2],inactive
CO[C@@H]1[C@H](OC(=O)/C=C/C=C/C=C/C=C/C(=O)O)CC[C@]2(CO2)[C@H]1[C@@]1(C)O[C@@H]1CC=C(C)C,Potency,[1],inactive
same,Potency,[2],14.1 µM (active)
O=P(O)(O)OP(=O)(O)O,Potency,[1],inactive
same,Potency,[2],inactive
CCCOc1cc(N)ccc1C(=O)OCCN(CC)CC,Potency,[1],inactive
same,Potency,[2],inactive
CC(C)Cc1ccc([C@@H](C)C(=O)NS(C)(=O)=O)cc1,Potency,[1],inactive
same,Potency,[2],inactive
OC[C@@H](O)C(O)[C@H](O)CO,Potency,[1],inactive
same,Potency,[2],inactive
NC[C@H]1O[C@H](O[C@H]2[C@H](O)[C@@H](O[C@H]3O[C@H](CO)[C@@H](O)[C@H](N)[C@H]3O)[C@H](N)C[C@@H]2N)[C@H](N)C[C@@H]1O,Potency,[1],inactive
same,Potency,[2],inactive
O=C1[O][Bi][O]c2ccccc21,outcome,[1],inactive [at 0.4 µM]
same,outcome,[2],inactive [at 0.409 µM]
C[S+](C)CCC(N)C(=O)O (centres undefined),Potency,[1],inactive
same,Potency,[2],inactive
CN1CCN(C(c2ccccc2)c2ccc(Cl)cc2)CC1 (centres undefined),Potency,[1],inactive
same,Potency,[2],inactive
CC(C)C[C@H](NC(=O)[C@@H](COC(C)(C)C)NC(=O)[C@H](Cc1ccc(O)cc1)NC(=O)[C@H](CO)NC(=O)[C@H](Cc1c[nH]c2ccccc12)NC(=O)[C@H](Cc1cnc[nH]1)NC(=O)[C@@H]1CCC(=O)N1)C(=O)N[C@@H](CCCN=C(N)N)C(=O)N1CCC[C@H]1C(=O)NNC(N)=O,Potency,[1],inactive
same,Potency,[2],inactive
CS(=O)(=O)OCC(O)C(O)COS(C)(=O)=O (centres undefined),Potency,[1],inactive
same,Potency,[2],inactive
CCCc1ccc(C(=O)O)cc1,Potency,[1],inactive
same,Potency,[2],inactive
Cc1c(C)c2c(c(C)c1OC(=O)CCC(=O)O)CC[C@@](C)(CCC[C@H](C)CCC[C@H](C)CCCC(C)C)O2,Potency,[1],inactive
same,Potency,[2],inactive
